# Bioassay records as filed in PubChem.
# D1 ag: activates the human D1 dopamine receptor; 360,000 tested, 1% active; HEK293 T-REx D1 cells, calcium flux, agonist mode; activation, % at 2 µM; P21728; AID 504660; in the data active = activation above about 30%; note: 0% is about no effect
# Target sequence (P21728 whole entry, looked up): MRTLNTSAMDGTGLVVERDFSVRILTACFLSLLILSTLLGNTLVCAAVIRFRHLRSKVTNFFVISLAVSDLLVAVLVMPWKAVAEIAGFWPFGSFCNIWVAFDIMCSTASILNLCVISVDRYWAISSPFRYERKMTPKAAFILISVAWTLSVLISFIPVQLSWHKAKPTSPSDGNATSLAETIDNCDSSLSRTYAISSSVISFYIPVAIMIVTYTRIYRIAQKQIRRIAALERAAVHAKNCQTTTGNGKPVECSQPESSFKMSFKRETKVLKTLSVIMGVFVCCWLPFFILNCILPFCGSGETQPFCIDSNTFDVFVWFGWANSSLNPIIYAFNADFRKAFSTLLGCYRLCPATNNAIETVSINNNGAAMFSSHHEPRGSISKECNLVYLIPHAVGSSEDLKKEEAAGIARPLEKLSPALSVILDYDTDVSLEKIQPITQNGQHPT
#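 Inducible HEK293 T-REx D1 cells, force-coupled to calcium signalling, were plated at 4000 cells/well with tetracycline and held overnight at 30 C. After no-wash calcium dye loading, compound-evoked calcium rise over 180 s flagged agonists.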
# DRD3 antagonist: antagonists of human D3 dopamine receptor. max response, negative = inhibition, %. AID 652054. D3R cells, DiscoveRx beta-arrestin luminescence, antagonist mode; stronger effect = lower value. 360,000 tested, 2.5% active. P35462; in the data active = max response below about -50%; inconclusive = no clear call, values can overlap the other calls; note: % is set by controls: 0 for no effect and ±100 for the full control effect
#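 Cells plated overnight at 1500 cells/well, then exposed to library compounds with dopamine controls for 90 minutes at 37 degrees C. DiscoveRx reagent added for 30–60 minutes at room temperature; luminescence read, quantitative HTS format.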
# D1 antagonist: human D1 dopamine receptor antagonism; P21728; HEK293 TREx D1 cells, calcium flux, dopamine EC80; stronger effect = lower value; activity change, negative = inhibition, % at 10 µM; 360,000 tested, 3.2% active; AID 504652; in the data active = activity change below about -30%; note: % is set by controls: 0 for no effect and ±100 for the full control effect
#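 Compound effects on dopamine-evoked calcium signalling were measured in tetracycline-induced HEK293 Trex D1 cells. Dopamine at EC80 followed a 180 s compound pre-read, and fluorescence was tracked kinetically for 180 s more.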
# D1 potentiator: enhances dopamine response at the human D1 receptor; P21728; HEK293 TREx D1 cells, calcium flux, dopamine EC20 potentiation; potentiation, % at 10 µM; 360,000 tested, 0.036% active; AID 504651; in the data active = potentiation above about 30%; note: 0% is about no effect
# DRD3 agonist: agonists of human D3 dopamine receptor. P35462. AID 652048. D3R DiscoveRx beta-arrestin cells, luminescence, 90 min. 410,000 tested, 0.58% active. max activation, %; in the data active = max activation above about 30%; note: 0% is about no effect
#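 Agonist-mode cell screen: cells plated at 1500/well and incubated overnight at 37 °C, then exposed to library compounds for 90 min at 37 °C. Detection reagent was added for 30–60 min at room temperature, and luminescence was read.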
# The depositor's hits bear a star; ? = inconclusive; . = not tested or not shown; ! = not confirmed by another sample. Rows were chosen to be rich in hits. Some 6.1% of all compounds tested hit in one or more screens of this group.
SMILES,D1 ag,DRD3 antagonist,D1 antagonist,D1 potentiator,DRD3 agonist
CCCC(C)C(=O)Nc1ccc(Cl)cn1 (centres undefined),0,-8,-34*,-2,1
Cc1ccc[n+](CC(=O)Nc2cc(C(F)(F)F)ccc2Cl)c1,2,-79*,3,-3,-36
C=C1CC[C@H](O)C/C1=C\C=C1/CCC[C@]2(C)[C@@H]([C@H](C)CCCC(C)C)CC[C@@H]12,.,.,.,.,6
CCN(CC)S(=O)(=O)c1ccc(NCCCn2ccnc2)c([N+](=O)[O-])c1,0,5,-7,2,4
CC1Cc2cc(-c3csc(NC(=O)Cc4cccs4)n3)ccc2N1S(C)(=O)=O (centres undefined),8,42,-42*,-5,5
CC1CCN(C(=O)CSc2nc(-c3ccc(F)cc3)cc(C(F)(F)F)n2)CC1,1,.,-11,-1,4
CCN(CC)c1ccc2c(-c3ccc(S(=O)(=O)O)cc3S(=O)(=O)[O-])c3ccc(=[N+](CC)CC)cc-3oc2c1,172*,0,-18,-3,-18
COc1ccc(NC(=O)CCNC(=O)c2ccco2)c(OC)c1,2,-8,5,2,3
Cc1onc(-c2ccccc2)c1C(=O)N1CCCCCC1,2,5,14,7,2
O=C(O)CSc1cc(NS(=O)(=O)c2cccc([N+](=O)[O-])c2)c2ccccc2c1O,6,-51*,-19,1,-16
COCCC(=O)N1CCCC(CCC(=O)NCc2ccc(F)c(F)c2)C1 (centres undefined),0,-21,-2,-1,-10
NC(=O)c1ccc(CN2CCc3ccccc3C2)cc1,4,-82*,-8,-11,-22
CC(=Nc1ccccc1)C1=C(O)C(Cc2ccc(O)cc2)NC1=O (centres undefined),.,1,.,.,-12
Cc1ccccc1NC(=O)N1C2CCC1CC(O)(c1cccnc1)C2 (centres undefined),0,17,-34*,-2,0
C[C@H](CO)N1C[C@H](C)[C@@H](CN(C)S(=O)(=O)c2ccccc2)Oc2ccc(NC(=O)Nc3ccc(C(F)(F)F)cc3)cc2C1=O,.,6,.,.,-8
COc1ccc(C(=O)COC(=O)C(C(C)C)N2C(=O)C3C4C=CC(C4)C3C2=O)cc1 (centres undefined),3,-7,-59*,2,-7
CC1CCCN(C(=O)C2CCN(S(=O)(=O)c3ccc4c(c3)CC(C)N4C(=O)C3CC3)CC2)C1 (centres undefined),7,-1,16,2,2
O=C(NCC1CCCO1)C(c1ccncc1)N(Cc1cccs1)C(=O)CN1C(=O)c2ccccc2S1(=O)=O (centres undefined),42*,14,0,7,3
Cc1ccc(CNC(=O)c2ccc(N3CCc4ccccc43)c([N+](=O)[O-])c2)cc1,1,?,-10,-2,-25
CC(C)c1ccc(Nc2cc(C(=O)NC3CCCCC3)c3ccccc3n2)cc1,0,.,15,2,2
FC(F)(F)c1cnc(NNC(=S)Nc2ccccc2)c(Cl)c1,.,-92*,.,.,-17
CCOCC(=O)N1CCN(c2ccc(F)cc2)CC1,1,-4,13,-2,11
Clc1ccc(-c2csc(=Nc3cccnc3)n2CCCn2ccnc2)cc1Cl,6,-4,13,-5,-2
CN1CCN(C(=O)c2cc3nc(-c4ccc(F)cc4)cc(C(F)(F)F)n3n2)CC1,2,-52*,-3,-8,1
CCOc1cccc2sc(N(CCCN(C)C)C(=O)c3ccc(S(=O)(=O)N(C)Cc4ccccc4)cc3)nc12,42*,-22,-48*,4,-7
SMILES,D1 ag,DRD3 antagonist,D1 antagonist,D1 potentiator,DRD3 agonist
O=C(/C=C/NNC(=O)c1ccc(Cl)cc1)c1ccccc1,0,-12,-5,-7,-5
NC(=S)NNC(=O)C12CC3CC(CC(C3)C1)C2,185*,2,-24,8,2
COc1ccc(CCNCC(=O)Nc2ccc(C)c(S(=O)(=O)N(C)C)c2)cc1,2,-52*,3,-6,-20
CCc1ncn(CCc2ccccc2OC)c1C(C)C,.,-24,.,.,-16
C=CC(C)(C)c1c(O)c(CC=C(C)C)c(O)c2c(=O)c3ccc(O)c(O)c3oc12,.,81,.,.,89*
COc1ccccc1N1CCN(Cc2ccsc2)CC1,3,-92*,-1,0,-10
O=C(NC(=O)c1ccccc1F)OCc1ccc(Cl)cc1Cl,6,38,7,-3,2
CC(=O)c1cccc(NC(=O)c2cc(-c3cccs3)on2)c1,5,0,-1,-9,-20
Cc1nn(C)c(Cl)c1NC(=O)OCc1ccc(Cl)cc1Cl,25,31,-37*,-9,10
COc1ccccc1N1CCN(C/C(C)=C/c2ccccc2)CC1,2,-89*,-23,-4,-71
CCC(=O)c1ccc(OCC(=O)OCC(=O)Nc2sccc2C(N)=O)cc1,15,48,-29,-2,6
COc1ccc(C2C(C#N)=C(N)Oc3n[nH]c(C)c32)cc1Cn1nnc2ccccc21 (centres undefined),1,-62*,6,-4,-1
Cc1cccc(C(=O)NCC(=O)OC(C(=O)Nc2cc(C(F)(F)F)ccc2Cl)c2ccccc2)c1 (centres undefined),7,.,-30*,-6,.
CN(CC(=O)Nc1cccc(F)c1)C(=O)c1csc2c1CCCC2,33*,-15,-3,-11,-21
COc1cccc(C(C(=O)NCc2ccco2)N(Cc2ccco2)C(=O)Cn2nnc3ccccc32)c1 (centres undefined),6,45,-33*,-1,-5
Cc1nc(SCC(=O)Nc2ccccc2F)[nH]c(=O)c1Cc1ccccc1,9,.,-10,-3,3
O=C(NCc1ccco1)c1cnn2cccnc12,1,4,5,1,-7
CCOCCCn1c(=N)c(C(=O)NC2CCCC2)cc2c(=O)n3cccc(C)c3nc21,-2,.,-20,0,1
Cc1cc(O)c(C(c2ccccc2)N2CCC(C)CC2)c(=O)n1Cc1ccco1 (centres undefined),1,.,-3,-3,-12
COc1ccc(CCNC(=O)c2c(C)nn(-c3ccc(F)cc3)c2-n2cccc2)cc1OC,1,.,-13,-3,5
Cc1noc(C)c1COc1ccccc1C(=O)N(C)CC(=O)Nc1ccc(F)cc1,1,-2,-21,34*,1
O=C(Nc1nnc(S(=O)(=O)N2CCCc3ccccc32)s1)c1ccccc1Br,-1,.,14,-2,4
COC(=O)c1scc(C)c1NC(=O)C1CCCCC1,2,6,-44*,4,-1
CCN1CCN(c2ccc(NC(=O)c3ccco3)cc2)CC1,3,-2,-3,5,0
Fc1ccc(SCCc2ccncc2)cc1,9,?,-34*!,-10,17
COc1cccc(NC(=S)NN2CCN(C)CC2)c1,1,18,3,-10,-10
CC(=O)c1ccc(N2CCN(C(=O)c3cc4c(s3)CCCC4)CC2)cc1,3,-2,-35*,-6,-5
